Experimental data: PubChem BioAssay (NCI)
About 79,000 compounds went through this panel and 15% of them were active in at least one assay; those are over-represented in the sample as a whole. Activity calls are given as the source filed them. Cut-off read from the data, not from the text of the source: active = growth inhibition above about 70%; inactive = the rest.

Experiments:
[1] = NCI Yeast Anticancer Drug Screen. Data for the rad50 strain (AID 155);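 note: 0% = growth of vehicle-only cultures of the same strain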; settings: S. cerevisiae rad50 strain growth inhibition, active compounds read high
How it was run: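 A DNA repair-deficient yeast mutant serves as the test organism; compound-induced growth inhibition is calculated against vehicle-treated cells.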

[2] = NCI Yeast Anticancer Drug Screen. Data for the mec2-1 strain (AID 157); settings: S. cerevisiae mec2-1 strain, active compounds read high
How it was run: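 Readout is yeast growth inhibition, normalised to vehicle-treated controls, in the mec2-1 strain exposed to compound.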

[3] = NCI Yeast Anticancer Drug Screen. Data for the sgs1 mgt1 strain (AID 161);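 note: 0% = growth of cultures given vehicle only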; settings: S. cerevisiae sgs1 mgt1 strain, active compounds read high
How it was run: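 Compounds are added to genetically altered yeast, and growth is compared with cultures given vehicle alone to give percent inhibition.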

[4] = NCI Yeast Anticancer Drug Screen. Data for the cln2 rad14 strain (AID 165);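 note: 0% = growth equal to vehicle treated cultures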; settings: S. cerevisiae cln2 rad14 strain, active compounds read high
How it was run: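 Relative to vehicle controls, growth inhibition of compound-treated cln2 rad14 yeast was recorded.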

[5] = NCI Yeast Anticancer Drug Screen. Data for the bub3 strain (AID 167); settings: S. cerevisiae bub3 mutant strain, active compounds read high
How it was run: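 Inhibition values come from growth of compound-treated mutant yeast normalised to vehicle-treated controls.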

[6] = NCI Yeast Anticancer Drug Screen. Data for the mlh1 rad18 strain (AID 175); settings: S. cerevisiae mlh1 rad18 strain growth inhibition, active compounds read high
How it was run: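 Test agents were incubated with a yeast strain of defined genotype (DNA damage repair defect). Inhibition of growth was derived by comparison with vehicle-exposed cultures.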

[7] = at 5.0 µM (retest, dose inferred, filed as 0.5)
[8] = at 50.0 µM (retest, dose inferred, filed as 5.0)

Measured: growth inhibition

O=[As]c1cccc2ccccc12 (stereo not given)
active: [1]; [7] 99% | [1]; [8] 99% | [1]; at 50.0 µM 99.3% | [2]; [7] 100% | [2]; [8] 100% | [2]; at 50.0 µM 99.6% | [3]; [7] 99% | [3]; [8] 99% | [3]; at 50.0 µM 99.7% | [4]; [7] 100% | [4]; [8] 99% | [4]; at 50.0 µM 99.2% | [5]; [7] 99% | [5]; [8] 99% | [5]; at 50.0 µM 99.3% | [6]; [7] 99% | [6]; [8] 99% | [6]; at 50.0 µM 99.3%

CCOP(=O)(OCC)/C(C#N)=C/c1cccc(F)c1
inactive: [1]; [7] -9% | [1]; [8] 45% | [2]; [7] -11% | [2]; [8] 23% | [2]; at 50.0 µM 59.3% | [3]; [7] -2% | [3]; [8] 36% | [3]; at 50.0 µM 64.8% | [4]; [7] 17% | [4]; [8] 33% | [4]; at 50.0 µM 25.4% | [5]; [7] -12% | [5]; [8] 56% | [5]; at 50.0 µM 51.1% | [6]; [7] -1% | [6]; [8] 69% | [6]; at 50.0 µM 68.9%
active: [1]; at 50.0 µM 73.8%

O=P(O)(Oc1ccccc1)Oc1ccccc1.[Ag]
active: [1]; [8] 71% | [1]; at 50.0 µM 92.2% | [2]; [8] 87% | [2]; at 50.0 µM 94% | [3]; [7] 99% | [3]; [8] 98% | [3]; at 50.0 µM 94% | [4]; [7] 70% | [4]; [8] 99% | [4]; at 50.0 µM 93% | [5]; [7] 100% | [5]; [8] 99% | [5]; at 50.0 µM 92.8% | [6]; [8] 86% | [6]; at 50.0 µM 92.3%
inactive: [1]; [7] 36% | [2]; [7] 37% | [6]; [7] 37%

CC1(C)N=C(N)N=C(N)N1c1ccc(OCCCCNC(=O)Nc2ccc(S(=O)(=O)F)cc2)c(Cl)c1
inactive: [1]; [7] -3% | [2]; [7] -2% | [3]; [7] -1% | [4]; [7] -4% | [5]; [7] -3% | [6]; [7] -2%
active: [1]; [8] 96% | [1]; at 50.0 µM 98.3% | [2]; [8] 97% | [2]; at 50.0 µM 99.3% | [3]; [8] 98% | [3]; at 50.0 µM 99.4% | [4]; [8] 98% | [4]; at 50.0 µM 97.3% | [5]; [8] 98% | [5]; at 50.0 µM 98.8% | [6]; [8] 99% | [6]; at 50.0 µM 99.1%

COc1cc2c(cc1OC)C(OC)N(C)c1c-2ccc2cc3c(cc12)OCO3 (stereo not given)
inactive: [1]; [7] 16% | [1]; [8] 41% | [1]; at 50.0 µM 3.45% | [2]; [7] 9% | [2]; [8] 12% | [2]; at 50.0 µM -48% | [3]; [7] 7% | [3]; [8] 30% | [3]; at 50.0 µM -22.1% | [4]; [7] 16% | [4]; [8] 33% | [4]; at 50.0 µM 6.7% | [5]; [7] 2% | [5]; [8] 30% | [5]; at 50.0 µM -40% | [6]; [7] 17% | [6]; [8] 24% | [6]; at 50.0 µM -21.8%

O=C(CCl)OCc1ccccc1
inactive: [1]; [7] 1% | [1]; [8] 14% | [1]; at 50.0 µM 34.1% | [2]; [7] 3% | [2]; [8] 21% | [2]; at 50.0 µM 30.7% | [3]; [7] 0% | [3]; [8] 18% | [3]; at 50.0 µM 10.3% | [4]; [7] 5% | [4]; [8] 10% | [4]; at 50.0 µM -21.9% | [5]; [7] -3% | [5]; [8] 5% | [5]; at 50.0 µM 5.4% | [6]; [7] 5% | [6]; [8] 20% | [6]; at 50.0 µM 55%

CC(=O)C(CN(C)Cc1ccccc1)C(c1ccccc1)c1c(O)c2ccccc2oc1=O (stereo not given)
active: [3]; at 50.0 µM 71.7% | [5]; at 50.0 µM 70.7% | [6]; at 50.0 µM 76.5%
inactive: [1]; [7] 26% | [1]; [8] 26% | [1]; at 50.0 µM 68.5% | [2]; [7] 1% | [2]; [8] 1% | [2]; at 50.0 µM 56.2% | [3]; [7] 24% | [3]; [8] 24% | [4]; [7] -9% | [4]; [8] -9% | [4]; at 50.0 µM 47.5% | [5]; [7] -1% | [5]; [8] -1% | [6]; [7] 11% | [6]; [8] 11%

CC(C)c1ccccc1OP(=S)(S)Oc1ccccc1C(C)C
inactive: [1]; [7] 4% | [1]; [8] 38% | [2]; [7] 5% | [2]; [8] 24% | [2]; at 50.0 µM 2.75% | [3]; [7] 1% | [3]; [8] 45% | [4]; [7] 4% | [4]; [8] 54% | [5]; [7] 0% | [5]; [8] 54% | [5]; at 50.0 µM 37% | [6]; [7] 0% | [6]; [8] 68%
active: [1]; at 50.0 µM 82.8% | [3]; at 50.0 µM 72.8% | [4]; at 50.0 µM 87.3% | [6]; at 50.0 µM 79%

[C-]#[O+].[C-]#[O+].[C-]#[O+].[C-]#[O+].[C-]#[O+].[Mo+2].[Mo+4].[c-]1[c-][c-][cH-][c-]1.[c-]1[c-][c-][cH-][c-]1.c1ccc([PH+](CC[PH+](c2ccccc2)c2ccccc2)c2ccccc2)cc1
active: [1]; [7] 82% | [1]; [8] 98% | [1]; at 50.0 µM 90.5% | [2]; [7] 73% | [2]; [8] 99% | [2]; at 50.0 µM 93% | [3]; [7] 91% | [3]; [8] 98% | [3]; at 50.0 µM 92.3% | [4]; [8] 98% | [4]; at 50.0 µM 92% | [5]; [7] 84% | [5]; [8] 98% | [5]; at 50.0 µM 92.3% | [6]; [7] 79% | [6]; [8] 98% | [6]; at 50.0 µM 90.5%
inactive: [4]; [7] 60%

CC1=C/C(=C2/N=C(N(C)C)SS2)C(C)=N1
inactive: [1]; [7] 11% | [1]; at 50.0 µM 13.2% | [2]; [7] 1% | [2]; [8] 48% | [2]; at 50.0 µM -0.9% | [3]; [7] 31% | [3]; at 50.0 µM 8.85% | [4]; [7] 9% | [4]; [8] 48% | [4]; at 50.0 µM 15.4% | [5]; [7] 23% | [5]; [8] 66% | [5]; at 50.0 µM 43.9% | [6]; [7] 5% | [6]; at 50.0 µM 16.7%
active: [1]; [8] 78% | [3]; [8] 88% | [6]; [8] 71%
